Experimental data published in PubChem BioAssay AID1259418 (Broad Institute, 2018).
In all, about 3,400 compounds went through this assay and about 840 (25%) were called active. Not shown: some 11% with an inconclusive outcome. Not all results are given here. Entries with a potency or affinity are not part of this list. Values without a mark were called inactive.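 How the source made its calls: active means fitted half-maximal concentration of signal decrease at or below twice the sample's top tested concentration; inconclusive means flat curve between -70 and -30 percent, or poor fit; inactive means flat within 30 percent, signal rise, or potency above limit.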

Assay: inhibitors of Toxoplasma growth in IFN-γ-primed HeLa – cell-based, ME49Luc, luciferase, 72 h, dose response (AID 1259418)
Conditions: T. gondii ME49Luc in IFN-y HeLa, stronger effect = lower value, -100% = high-dose IFN-γ control wells; at 19.5 µM unless noted

Compound | max activity
O=C(Nc1ccc(F)cc1)N1CC(=O)N2[C@@H](CO)[C@@H](c3ccc(C4=CCCC4)cc3)[C@@H]2C1 | 25.4% [at 10 µM]
O=C(c1cnccn1)N1CC(=O)N2[C@H](CO)[C@H](c3ccc(-c4cccc(F)c4)cc3)[C@@H]2C1 | 25.7%
O=C(c1cnccn1)N1CC(=O)N2[C@H](C1)[C@@H](c1ccc(-c3cccc(F)c3)cc1)[C@@H]2CO | 6.32%
CCOc1ccccc1-c1noc(-c2nnn(Cc3nc(-c4ccc(OC)cc4)oc3C)c2C)n1 | 9.41% [at 1.35 µM]
COC(=O)c1ccccc1NC(=O)Nc1ccc(-c2nc(-c3ccc(C)cc3C)co2)cc1 | 13.8% [at 0.16 µM]
CSCc1noc(CN2CCCC3(C2)CN(C)C(=O)O3)n1 (centres undefined) | 41.2%
COc1cc(OC)cc(-c2noc(-c3nnn(Cc4nc(-c5ccccc5OC)oc4C)c3C)n2)c1 | 6.32% [at 0.68 µM]
Cc1ccc(-c2nc(CN3CCN(C(=O)Nc4cc(C)cc(C)c4)CC3)c(C)o2)cc1 | 9.49% [at 2.6 µM]
CCOc1ccc(-c2nc(CN3CCN(C(=O)Nc4ccc(C)c(C)c4)CC3)c(C)o2)cc1 | 14.4% [at 0.35 µM]
Cc1ccc(-c2nc(CN3CCN(C(=O)Nc4cc(Cl)ccc4C)CC3)c(C)o2)cc1 | 11.2% [at 10 µM]
CCOc1ccc(-c2nc(CN3CCN(C(=O)Nc4ccc(C)c(F)c4)CC3)c(C)o2)cc1 | 15%
CCOC(=O)CSC1=Nc2ccccc2C2=NC(CCC(=O)NCc3ccccc3OC)C(=O)N12 (centres undefined) | 28.4% [at 1.35 µM]
CC(C)N1CCC2(CC1)CC(COCC1CC1)N(c1ncccn1)C2 (centres undefined) | 22.4%
O=C(CCC1CCCC1)N1CCC2(CC1)Nc1cc(F)ccc1-n1cccc12 | 4.37%
CC(C)[C@H](CO)Nc1nc(Nc2ccc(C(=O)O)c(Cl)c2)c2ncn(C(C)C)c2n1 | 10.1% [at 10 µM]
Cc1nc(-c2ccc(F)cc2)sc1-c1ccc(SCc2ccc(Br)cc2)nn1 | 10.9% [at 1.35 µM]
COCC(=O)N1CCC2(CC1)Nc1ccc(C)c(C)c1-n1cccc12 | 4.86% [at 10 µM]
CCc1nc(OCC(=O)Nc2ccc(Cl)c(C(F)(F)F)c2)c2ccccc2n1 | 33.2% [at 2.6 µM]
CN(C)CCN1CCOCC2(CCCN(C(=O)c3ccc4cc[nH]c4c3)C2)C1 (centres undefined) | 32.3%
Cc1cc(N2CCOCC2)nc2ccc(NC(=O)c3cc4ccccc4[nH]3)cc12 | 9.53% [at 0.16 µM]
COc1ccc(NC(=O)N2CCN(Cc3nc(-c4ccccc4C)oc3C)CC2)cc1 | 6.09% [at 0.16 µM]
O=C(NC1CCC12CCN(Cc1ccoc1)CC2)c1cnccn1 (centres undefined) | 54.2%
Cc1cc(C)c2c(=O)n(Cc3nc(-c4ccccc4)oc3C)c(=O)n(-c3ccccc3)c2n1 | 11.1% [at 0.35 µM]
Cc1cc(C)c2c(=O)n(Cc3nc(-c4ccc(Cl)cc4)oc3C)c(=O)n(-c3ccccc3)c2n1 | -16.5%
O=C(NC1CCCC1)[C@H]1[C@H](CO)[C@H]2Cn3c(ccc(C4=CCCCC4)c3=O)[C@@H]1N2CC1CC1 | 28.5% [at 10 µM]

Compound | max activity
COc1ccccc1-c1nc(CSc2nc3c(c(=O)[nH]2)CN(Cc2ccccc2)CC3)c(C)o1 | 31.5%
COCC1CN(C(=O)Cc2ccsc2)Cc2nccn2C1 (centres undefined) | 35.1%
CCCCc1ccc(Nc2ncnc3c2cnn3-c2cccc(C)c2)cc1 | 13.1% [at 5 µM]
COCCCNc1ncnc2c1cnn2-c1ccc(C)cc1C | 11.9% [at 0.16 µM]
Cc1ccc(-n2ncc3c(NC(C)(C)C)ncnc32)c(C)c1 | 53.9%
Cc1ccc(Nc2ncnc3c2cnn3-c2ccc(C)cc2C)cc1 | 16.5% [at 1.35 µM]
CCOc1ccc(-c2nc3c(s2)CN(C(=O)Nc2ccccc2CC)CC3)cc1 | 124%
Cc1oc(-c2cccc(Cl)c2)nc1CN1CCc2c(sc3c2CCCC3)C1c1ccccc1 (centres undefined) | 20.4%
COc1ccc(N2CC(NC(=O)C(=O)c3c(C)[nH]c4ccccc34)CC2=O)cc1 (centres undefined) | 15.6% [at 2.6 µM]
COc1ccc(CC(=O)N2CCC[C@@H]2C(=O)NCCc2csc(-c3ccccc3)n2)cc1Cl | 18.7% [at 5 µM]
Cc1nc(-c2ccc(F)cc2)sc1-c1ccc(SCc2cccc(F)c2)nn1 | 25.1%
CC(C)c1ccc(S(=O)(=O)N2CCC3(CC2)NCCN=C3NCc2cccc(F)c2)cc1 | -18.4%
CC(C)c1ccc(S(=O)(=O)N2CCC3(CC2)NCCN=C3NCc2ccccc2)cc1 | -31.9%
COc1ccc(C2=NC3(CCN(CC(=O)Nc4ccccc4F)CC3)NC2=O)cc1 | -25.6% [at 0.35 µM]
Cn1nnc2c(NCCc3c[nH]c4ccccc34)ncnc21 | 6.96% [at 0.35 µM]
CCc1c(C)sc2c1CCN(Cc1nc(-c3ccc(OC)cc3)oc1C)C2c1ccccc1 (centres undefined) | 15.1% [at 5 µM]
N#Cc1cccc(-c2ccc(C3[C@@H]4CN(C(=O)Nc5ccc(C(F)(F)F)cc5)C[C@H]3N4)cc2)c1 (some centres undefined) | 16.9% [at 10 µM]
Clc1cccc(CSc2nc(NC3CCCCC3)c3ccccc3n2)c1 | 11% [at 10 µM]
CCc1onc(C)c1C1CCCN1Cc1cn(C)c2ccc(OC)cc12 (centres undefined) | 9.05% [at 0.68 µM]
COc1ccc(-c2nc(NCCc3ccc(Cl)cc3)c3ccccc3n2)cc1 | 25.9% [at 0.16 µM]
COc1ccc(-c2nc(NCCc3ccc(C)cc3)c3ccccc3n2)cc1 | 14.1% [at 0.16 µM]
COc1ccc(-c2nc(NCc3ccc4c(c3)OCO4)c3ccccc3n2)cc1 | -12% [at 1.35 µM]
CCc1ccc(CNc2nc(-c3ccc(Cl)cc3)nc3ccccc23)cc1 | 24.5%
Fc1ccc(CNc2nc(-c3ccc(Cl)cc3)nc3ccccc23)cc1 | 7.26%
COc1ccc(-c2nc(NCc3ccc(Cl)cc3)c3ccccc3n2)cc1 | -9.43% [at 0.35 µM]

Compound | max activity
CCC(C(=O)N1CSC[C@@H]1C(=O)NCCc1csc(-c2ccccc2)n1)c1ccccc1 (some centres undefined) | 16.6% [at 5 µM]
COc1cccc(-c2nc3c(s2)CN(C(=O)Nc2ccccc2C)CC3)c1 | 59.1%
CCCCOCCOCCOCc1cc2c(cc1CCC)OCO2 | 17.6%
COc1ccc(-c2nc(Nc3cccc(C)c3)c3ccccc3n2)cc1 | -18.2% [at 0.16 µM]
CCc1nc(OCC(=O)NCc2ccc(OC)cc2)c2ccccc2n1 | 25.3%
C/C=C/c1ccc([C@H]2[C@H](CO)N3C(=O)CN(C(=O)NC4CCCCC4)C[C@@H]23)cc1 | 19.7%
CC(C)C#Cc1ccc([C@@H]2[C@@H](CO)N3C(=O)CN(C(=O)NC4CCCC4)C[C@H]23)cc1 | 19% [at 10 µM]
O=C(Cc1cccnc1)N1CC(=O)N2[C@H](CO)[C@@H](c3ccc(/C=C/c4ccccc4)cc3)[C@H]2C1 | 9.82% [at 10 µM]
O=C(Cc1cccnc1)N1CC(=O)N2[C@H](CO)[C@H](c3ccc(/C=C/c4ccccc4)cc3)[C@@H]2C1 | 20.1% [at 10 µM]
CCc1ccc2c(c1)cc(S(=O)(=O)c1ccccc1)c(=O)n2CC(=O)NCCC1=CCCCC1 | -4.67% [at 2.6 µM]
Cc1nc(OCC(=O)NCc2ccc(F)cc2)c2ccccc2n1 | 25% [at 10 µM]
CCc1nc(OCC(=O)Nc2ccc(OC)cc2)c2ccccc2n1 | -14.2%
CC(=O)N1CCN(C(C)C)C(c2nnc3ccc(C(=O)N4CCCC4)cn23)C1 (centres undefined) | 43.3%
COCC(=O)N1CC(=O)N2[C@H](CO)[C@@H](c3ccc(-c4ccccc4F)cc3)[C@H]2C1 | 43.4%
COc1ccc(-c2ccc([C@@H]3[C@@H](CO)N4C(=O)CN(Cc5ccccc5)C[C@H]34)cc2)cc1 | 18% [at 10 µM]
COc1ccc(-c2ccc([C@@H]3[C@@H](CO)N4C(=O)CN(Cc5ccccc5)C[C@@H]34)cc2)cc1 | 9.38% [at 5 µM]
COCC(=O)N1CC(=O)N2[C@H](CO)[C@@H](c3ccc(-c4ccncc4)cc3)[C@H]2C1 | 45.2%
Cc1ccc(CNC(=O)Cn2c(=O)c(S(=O)(=O)c3ccccc3)cc3ccccc32)cc1 | 11% [at 0.16 µM]
Cc1ccc2[nH]c(C(=O)N3CCN(c4ccccn4)CC3)c(NC(=O)c3ccc(Cl)cc3)c2c1 | 30.8% [at 10 µM]
COCC(=O)Nc1ccc(-c2nc(-c3ccc(C)cc3C)co2)cc1 | 13.9% [at 0.16 µM]
O=C(c1ccccc1F)N1CCC2(CC1)Nc1cc(F)ccc1-n1cccc12 | -7.85% [at 2.6 µM]
CCCCC(=O)Nc1ccc(-c2nc(-c3ccccc3)co2)cc1 | 9.5% [at 10 µM]
COCCCN1CCc2nc(SCc3nc(-c4ccc(OC)cc4)oc3C)[nH]c(=O)c2C1 | 25.5% [at 0.16 µM]
Cc1nc(CCNC(=O)C2CCN(S(=O)(=O)c3ccc(F)c(Cl)c3)CC2)cs1 | 8.69% [at 5 µM]
